# Active and inactive are the calls of the source.
# Legend:
# [1] = tested on: PRMT1 (protein arginine N-methyltransferase 1); test: PRMT1 binders on small-molecule microarrays, primary screen, biochemical, small-molecule microarray, 635 nm fluorescence (AID 1088); conditions: small-molecule microarray binding, higher = more signal;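 further: binding of Prmt1 protein to compounds spotted on small-molecule microarray slides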
# [2] = yeast growth modulation, basal conditions, primary screen, YJM789 clinical isolate, OD600, 24 h (AID 1089);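 further: growth of clinical yeast isolate S. cerevisiae YJM 789 seeded 1000 cells per well; test concentration not given here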; conditions: S. cerevisiae YJM789 growth; higher = more signal, called active from +8 up or from −8 down unless noted
# [3] = fission yeast growth modulation, primary screen, strain 972, OD600, 24 h, no modulator (AID 1090);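 further: basal condition with compound alone and no growth modifier present; test concentration not given here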; conditions: S. pombe 972 growth; higher = more signal, called active from +8 up or from −8 down unless noted
# [4] = S. cerevisiae growth modulation with rapamycin, primary screen, strain BY4716, OD600, 96 h (AID 1091); conditions: higher = more signal, called active from +8 up or from −8 down unless noted; further: test concentration not given here
# [5] = biological target: Torsin-1A-interacting protein 2 (Homo sapiens) (UniProt Q8NFQ8); test: LULL1 binders on small-molecule microarray, primary screen, cell lysate, human LULL1 lysate, 635/667 nm fluorescence (AID 1092); conditions: hLULL1 lysate binding, 635 nm fluorescence, higher = more signal;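 further: probe is lysate of COS7 cells overexpressing human LULL1; score merges per-feature 667 nm fluorescence with signal-to-noise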
# [6] = E. coli growth modulation, two-sided OD650, primary screen, E. coli filamentation project, strain DRC41, 24 h (AID 1093); conditions: OD650, 24 h; higher = more signal, called active from +8 up or from −8 down unless noted;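 further: MC1000 strain lacking acrAB efflux and sulA so SOS filamentation is blocked; test concentration not given here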
# [7] = small-molecule microarray binders of probe aLefty2, primary screen, biochemical, biotinylated probe, 635/667 nm fluorescence (AID 1094); conditions: higher = more signal; small-molecule microarray, probe aLefty2, fluorescence unless noted;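 further: score merges spot fluorescence near 667 nm with spot signal-to-noise ratio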
# [8] = tested on: Noggin (protein binding on small-molecule microarray); test: Noggin binders on small-molecule microarray, primary screen, biochemical, 635/667 nm fluorescence (AID 1095); conditions: 635 nm fluorescence, higher = more signal;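 further: score merges 667 nm feature fluorescence with signal to noise over triplicate slides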
# [9] = biological target: Neurogenic locus notch homolog protein 3 (Homo sapiens) (UniProt Q9UM47); test: NOTCH3 binders on small-molecule microarray, primary screen, biochemical, 635/667 nm fluorescence (AID 1096); conditions: NOTCH3 binding, 635 nm fluorescence, higher = more signal
# [10] = small-molecule microarray binders of probe aEGFR, primary screen, biochemical, biotinylated probe, 635/667 nm fluorescence (AID 1097); conditions: higher = more signal; small-molecule microarray, probe aEGFR, fluorescence unless noted;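 further: probe is a biotinylated anti-EGFR antibody binding compounds printed on slides; score combines fluorescence near 667 nm and signal to noise of each spot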
# [11] = tested on: Plasmodium falciparum Sir2 (PF13_0152, Sir2A); test: pfSir2 binders on small-molecule microarrays, primary screen, biochemical, small-molecule microarray, 635 nm fluorescence (AID 1098); conditions: small-molecule microarray binding, fluorescence 635 nm; higher = more signal;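 further: score merges spot fluorescence intensity with its signal-to-noise ratio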
# [12] = small-molecule microarray binders of probe aDKK1, primary screen, biochemical, biotinylated probe, 635/667 nm fluorescence (AID 1099); conditions: higher = more signal; small-molecule microarray, probe aDKK1, fluorescence unless noted;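 further: score merges 667nm spot fluorescence with signal to noise across triplicate slides; reference of the scale not given here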
# [13] = small-molecule microarray binders of probe aCHRDL2, primary screen, biochemical, biotinylated probe, 635/667 nm fluorescence (AID 1100); conditions: higher = more signal; small-molecule microarray, probe aCHRDL2, fluorescence unless noted
# [14] = splicing luciferase reporter signal modulators, primary screen, spliceosome inhibition project, cell-based, HEK293, splice +/- reporter (AID 1101); conditions: luminescence, 24 h; higher = more signal, called active from +8 up or from −8 down unless noted;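 further: HEK293 cells carrying a splicing-competent luciferase reporter gene; test concentration not given here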
# [15] = biological target: Fibroblast growth factor 10 (Homo sapiens) (UniProt O15520); test: FGF10 binders on small-molecule microarrays, primary screen, biochemical, small-molecule microarray, 635 nm fluorescence (AID 1102); conditions: FGF10 binding, fluorescence 635 nm, higher = more signal
# [16] = tested on: glycogen synthase kinase-3 (GSK3A per assay name; protocol says GSK3B); test: GSK3 binders on small-molecule microarrays, primary screen, biochemical, small-molecule microarray, 635 nm fluorescence, GSK3A (AID 1103); conditions: small-molecule microarray binding, fluorescence 635 nm; higher = more signal; further: the record names both GSK3A and GSK3B
# [17] = biological target: Epidermal growth factor receptor (Homo sapiens) (UniProt P00533); test: EGFR binders on small-molecule microarrays, primary screen, biochemical, small-molecule microarray, 635 nm fluorescence (AID 1104); conditions: EGFR binding, higher = more signal;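 further: score merges 667 nm emission intensity with spot signal to noise over triplicate slides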
# [18] = biological target: Follistatin-related protein 3 (Homo sapiens) (UniProt O95633); test: FSTL3 binders on small-molecule microarrays, primary screen, biochemical, small-molecule microarray, 635 nm fluorescence (AID 1105); conditions: FSTL3 binding, higher = more signal;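 further: score merges emission near 667 nm and signal to noise per printed spot across three slides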
# [19] = biological target: Dickkopf-related protein 1 (Homo sapiens) (UniProt O94907); test: DKK1 binders on small-molecule microarrays, primary screen, biochemical, small-molecule microarray, 635 nm fluorescence scan (AID 1106); conditions: DKK1 binding, higher = more signal;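 further: score merges emission near 667 nm with signal to noise over three replicate slides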
# [20] = tested on: Inhibin beta A chain (activin A); test: INHBA (activin A) binders on microarrays, primary screen, biochemical, small-molecule microarray, 635 nm fluorescence scan (AID 1107); conditions: small-molecule microarray binding, higher = more signal;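 further: mouse activin A protein probed at 4.33 µg/mL on printed slides; score merges bound-protein fluorescence near 667 nm with spot signal-to-noise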
# Sequence of Fibroblast growth factor 10 (Homo sapiens) (O15520 whole entry, looked up): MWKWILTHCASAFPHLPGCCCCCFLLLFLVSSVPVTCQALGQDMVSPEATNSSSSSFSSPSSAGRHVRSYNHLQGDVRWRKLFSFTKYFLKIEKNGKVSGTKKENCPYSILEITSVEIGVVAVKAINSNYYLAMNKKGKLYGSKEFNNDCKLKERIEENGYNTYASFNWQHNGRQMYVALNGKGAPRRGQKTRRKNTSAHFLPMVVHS
# Sequence of Dickkopf-related protein 1 (Homo sapiens) (O94907 whole entry, looked up): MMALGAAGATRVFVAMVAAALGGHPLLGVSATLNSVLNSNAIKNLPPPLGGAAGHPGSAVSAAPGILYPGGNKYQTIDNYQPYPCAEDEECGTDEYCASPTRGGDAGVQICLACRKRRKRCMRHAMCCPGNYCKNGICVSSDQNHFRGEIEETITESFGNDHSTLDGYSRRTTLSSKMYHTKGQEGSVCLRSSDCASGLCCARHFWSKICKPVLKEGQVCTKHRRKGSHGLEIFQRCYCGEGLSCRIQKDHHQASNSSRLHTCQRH
# Sequence of Epidermal growth factor receptor (Homo sapiens) (P00533 whole entry, looked up): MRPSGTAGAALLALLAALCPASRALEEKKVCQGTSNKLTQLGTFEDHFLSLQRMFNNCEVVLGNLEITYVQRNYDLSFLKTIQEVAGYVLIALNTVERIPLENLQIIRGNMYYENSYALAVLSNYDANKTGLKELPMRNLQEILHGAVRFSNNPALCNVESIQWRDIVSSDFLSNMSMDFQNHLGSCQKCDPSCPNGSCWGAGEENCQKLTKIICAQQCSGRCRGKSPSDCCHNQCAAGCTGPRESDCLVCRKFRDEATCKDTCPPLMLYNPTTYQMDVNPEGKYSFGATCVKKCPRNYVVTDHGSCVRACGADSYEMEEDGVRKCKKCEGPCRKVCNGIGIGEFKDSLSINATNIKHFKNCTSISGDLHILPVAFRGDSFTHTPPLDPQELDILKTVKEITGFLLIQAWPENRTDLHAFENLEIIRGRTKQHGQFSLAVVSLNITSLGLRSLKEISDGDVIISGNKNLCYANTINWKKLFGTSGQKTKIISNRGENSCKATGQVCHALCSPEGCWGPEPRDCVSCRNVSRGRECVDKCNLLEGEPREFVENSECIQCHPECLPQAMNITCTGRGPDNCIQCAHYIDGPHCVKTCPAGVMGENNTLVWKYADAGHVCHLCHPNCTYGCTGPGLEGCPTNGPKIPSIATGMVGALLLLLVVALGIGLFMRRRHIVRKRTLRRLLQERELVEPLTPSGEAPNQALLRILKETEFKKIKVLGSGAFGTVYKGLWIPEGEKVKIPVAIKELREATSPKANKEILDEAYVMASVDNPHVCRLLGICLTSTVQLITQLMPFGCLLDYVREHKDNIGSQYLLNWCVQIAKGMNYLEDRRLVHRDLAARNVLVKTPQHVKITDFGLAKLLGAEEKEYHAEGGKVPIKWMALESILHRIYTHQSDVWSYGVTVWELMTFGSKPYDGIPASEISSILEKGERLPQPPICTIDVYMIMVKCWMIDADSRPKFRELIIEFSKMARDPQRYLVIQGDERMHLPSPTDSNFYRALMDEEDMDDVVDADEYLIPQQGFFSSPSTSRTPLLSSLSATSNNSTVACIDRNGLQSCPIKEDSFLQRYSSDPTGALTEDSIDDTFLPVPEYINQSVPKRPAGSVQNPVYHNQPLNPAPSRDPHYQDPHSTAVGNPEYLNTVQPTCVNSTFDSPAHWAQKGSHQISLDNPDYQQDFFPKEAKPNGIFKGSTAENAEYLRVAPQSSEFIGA
# Sequence of Torsin-1A-interacting protein 2 (Homo sapiens) (Q8NFQ8 whole entry, looked up): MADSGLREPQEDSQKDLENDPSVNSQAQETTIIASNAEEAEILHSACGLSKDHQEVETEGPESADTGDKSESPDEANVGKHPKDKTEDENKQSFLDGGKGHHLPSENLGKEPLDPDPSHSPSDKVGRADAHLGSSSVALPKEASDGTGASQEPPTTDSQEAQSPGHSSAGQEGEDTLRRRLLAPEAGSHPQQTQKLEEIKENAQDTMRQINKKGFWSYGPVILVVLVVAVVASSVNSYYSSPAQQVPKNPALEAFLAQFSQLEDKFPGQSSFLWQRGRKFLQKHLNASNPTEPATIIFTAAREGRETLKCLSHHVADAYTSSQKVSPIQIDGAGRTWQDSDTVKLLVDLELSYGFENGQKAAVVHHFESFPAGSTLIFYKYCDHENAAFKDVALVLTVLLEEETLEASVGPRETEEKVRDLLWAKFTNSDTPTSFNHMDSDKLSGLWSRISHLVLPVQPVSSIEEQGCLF
# Sequence of Follistatin-related protein 3 (Homo sapiens) (O95633 whole entry, looked up): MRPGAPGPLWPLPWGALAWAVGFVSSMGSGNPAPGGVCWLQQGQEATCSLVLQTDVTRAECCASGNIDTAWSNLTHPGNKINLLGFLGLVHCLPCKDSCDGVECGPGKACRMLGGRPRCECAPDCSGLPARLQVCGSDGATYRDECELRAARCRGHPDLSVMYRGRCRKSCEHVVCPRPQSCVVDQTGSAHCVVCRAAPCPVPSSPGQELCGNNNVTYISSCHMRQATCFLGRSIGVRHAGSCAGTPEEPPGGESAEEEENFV
# Sequence of Neurogenic locus notch homolog protein 3 (Homo sapiens) (Q9UM47 whole entry, looked up): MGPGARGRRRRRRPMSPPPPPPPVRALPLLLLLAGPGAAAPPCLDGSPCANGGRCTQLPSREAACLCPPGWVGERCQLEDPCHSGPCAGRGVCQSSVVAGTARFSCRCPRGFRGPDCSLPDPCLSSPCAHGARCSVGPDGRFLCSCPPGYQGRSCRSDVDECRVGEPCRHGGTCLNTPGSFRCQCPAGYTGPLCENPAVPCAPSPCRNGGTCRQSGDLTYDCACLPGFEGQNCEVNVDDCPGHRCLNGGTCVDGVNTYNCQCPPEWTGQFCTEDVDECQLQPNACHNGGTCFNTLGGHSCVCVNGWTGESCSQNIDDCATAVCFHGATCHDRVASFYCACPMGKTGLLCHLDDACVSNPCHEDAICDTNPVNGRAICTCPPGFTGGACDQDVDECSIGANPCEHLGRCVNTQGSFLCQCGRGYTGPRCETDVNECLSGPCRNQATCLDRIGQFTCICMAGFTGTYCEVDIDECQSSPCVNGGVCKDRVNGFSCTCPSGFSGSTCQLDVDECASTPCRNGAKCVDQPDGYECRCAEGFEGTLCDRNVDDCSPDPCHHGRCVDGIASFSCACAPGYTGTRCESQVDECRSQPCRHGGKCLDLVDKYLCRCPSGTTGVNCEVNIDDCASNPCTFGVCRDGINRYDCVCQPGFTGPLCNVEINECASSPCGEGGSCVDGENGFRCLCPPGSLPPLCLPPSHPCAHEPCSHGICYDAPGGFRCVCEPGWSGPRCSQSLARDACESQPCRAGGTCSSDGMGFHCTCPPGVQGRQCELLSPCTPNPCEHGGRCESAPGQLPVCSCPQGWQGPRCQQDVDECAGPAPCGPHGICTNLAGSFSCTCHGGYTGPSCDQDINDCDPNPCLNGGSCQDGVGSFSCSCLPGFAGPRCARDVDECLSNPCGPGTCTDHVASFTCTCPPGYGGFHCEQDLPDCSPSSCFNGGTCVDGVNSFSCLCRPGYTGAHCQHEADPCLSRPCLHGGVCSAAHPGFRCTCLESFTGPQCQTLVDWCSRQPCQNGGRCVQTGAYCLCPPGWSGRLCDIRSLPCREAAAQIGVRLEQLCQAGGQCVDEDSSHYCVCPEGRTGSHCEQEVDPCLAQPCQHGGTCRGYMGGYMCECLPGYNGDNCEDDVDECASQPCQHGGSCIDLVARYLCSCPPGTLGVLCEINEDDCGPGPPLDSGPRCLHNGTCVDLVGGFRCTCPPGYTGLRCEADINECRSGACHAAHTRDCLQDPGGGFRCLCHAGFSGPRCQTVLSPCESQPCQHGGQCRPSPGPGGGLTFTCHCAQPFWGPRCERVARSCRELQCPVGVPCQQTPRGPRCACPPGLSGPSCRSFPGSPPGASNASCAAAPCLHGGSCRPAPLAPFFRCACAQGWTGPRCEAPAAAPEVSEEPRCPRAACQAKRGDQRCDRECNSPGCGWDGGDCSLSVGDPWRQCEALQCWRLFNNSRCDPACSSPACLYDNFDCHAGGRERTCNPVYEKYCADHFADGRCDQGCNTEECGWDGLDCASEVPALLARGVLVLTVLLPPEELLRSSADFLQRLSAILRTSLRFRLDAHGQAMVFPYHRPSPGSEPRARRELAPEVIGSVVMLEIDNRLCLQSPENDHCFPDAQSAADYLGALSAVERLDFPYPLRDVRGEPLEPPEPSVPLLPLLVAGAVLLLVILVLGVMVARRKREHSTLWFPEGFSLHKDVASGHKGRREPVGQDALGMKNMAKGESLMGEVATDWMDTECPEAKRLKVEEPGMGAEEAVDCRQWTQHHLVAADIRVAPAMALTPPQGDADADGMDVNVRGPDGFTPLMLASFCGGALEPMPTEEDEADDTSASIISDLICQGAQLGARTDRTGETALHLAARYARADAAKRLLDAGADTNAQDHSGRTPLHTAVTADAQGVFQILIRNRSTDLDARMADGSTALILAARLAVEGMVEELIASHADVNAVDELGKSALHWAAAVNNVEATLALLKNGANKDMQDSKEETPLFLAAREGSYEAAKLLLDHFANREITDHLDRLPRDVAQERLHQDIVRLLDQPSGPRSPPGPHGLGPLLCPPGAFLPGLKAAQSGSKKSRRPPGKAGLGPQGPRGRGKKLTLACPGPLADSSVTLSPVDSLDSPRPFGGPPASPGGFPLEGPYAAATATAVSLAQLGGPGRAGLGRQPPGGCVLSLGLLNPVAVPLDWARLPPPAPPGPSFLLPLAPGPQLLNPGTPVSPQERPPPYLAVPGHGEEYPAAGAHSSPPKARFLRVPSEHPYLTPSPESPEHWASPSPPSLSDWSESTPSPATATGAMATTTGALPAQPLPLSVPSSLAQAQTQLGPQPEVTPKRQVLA
Compound,composite z-score [1],z-score [2],z-score [3],z-score [4],composite z-score [5],z-score [6],composite z-score [7],composite z-score [8],composite z-score [9],composite z-score [10],composite z-score [11],composite z-score [12],composite z-score [13],z-score [14],composite z-score [15],composite z-score [16],composite z-score [17],composite z-score [18],composite z-score [19],composite z-score [20]
C[C@@H]1OC=C2[C@@H](O)[C@H]3O[C@H]3C(=O)[C@]23[C@H]1[C@H]1C2=C([C@@H](O)[C@H]4O[C@H]4C2=O)[C@@H]3O[C@@H]1C,-0.259,-0.676 (inactive),0.585 (inactive),0.0254 (inactive),-0.957,-0.101 (inactive),-0.101,0.195,-0.186,-0.0689,-0.636,-0.0177,-0.572,0.802 (inactive),0.0109,-0.349,0.367,0.22,0.568,0.503
C=C(CC1(CNP(=O)(c2ccccc2)c2ccccc2)CC1)c1ccccc1,-0.683,0.0836 (inactive),1.79 (inactive),-0.165 (inactive),1.98,0.0375 (inactive),-0.0934,-0.682,-0.343,-0.0493,1.34,0.19,0.752,-0.937 (inactive),0.213,-0.383,0.187,-0.77,-0.542,1.16
C[C@@H]1Cc2c(cnc3c2CN(C)CC3)CO1,-0.377,-0.0303 (inactive),-0.591 (inactive),-0.582 (inactive),-0.0214,0.262 (inactive),-0.153,0.603,-0.78,0.0255,0.0529,-0.228,-0.368,-0.377 (inactive),0.32,-0.117,1.15,0.336,0.662,1.09
COC(=O)[C@H]1[C@@H](O)[C@@]2(O)c3c(OC)cc(OC)cc3O[C@@]2(c2ccc(OC)cc2)[C@@H]1c1ccccc1,0.002,-0.543 (inactive),-2.36 (inactive),0.118 (inactive),0.485,0.449 (inactive),-0.221,0.782,0.708,-0.0714,0.373,-0.193,-0.482,-1.89 (inactive),0.384,0.586,0.628,0.554,0.962,0.0587
CN1CCC(c2ccc(CO)cc2)=CC1C1CC1 (stereo not given),0.142,-1.01 (inactive),-1.39 (inactive),0.978 (inactive),-0.183,-0.409 (inactive),-0.308,0.062,-0.218,-0.154,0.262,-0.368,-0.49,0.596 (inactive),0.179,-0.107,0.388,-0.196,0.429,0.939
c1ccc(-c2cc3c(nc2-c2ccccc2)CCNC3)cc1,-0.93,0.52 (inactive),0.538 (inactive),2.17 (inactive),-0.908,-0.0201 (inactive),-0.0831,0.297,-0.73,-0.238,0.035,-0.193,-0.165,-0.326 (inactive),-0.757,-0.598,-0.0212,-0.419,-0.419,1.09
COC(=O)[C@H]1C(=O)c2ccccc2O[C@@](C(=O)OC)(c2ccccc2)[C@@H]1c1ccccc1,-1.47,-0.644 (inactive),-1.77 (inactive),0.225 (inactive),-0.565,0.161 (inactive),-0.159,-0.054,-1.01,-0.0093,0.118,-0.246,-0.354,-0.959 (inactive),0.232,-0.831,0.0442,-0.27,0.435,0.315
COC(=O)C1(C)C=C2C(=C(C)C(=O)C2C)CN1 (stereo not given),-0.289,0.957 (inactive),0.437 (inactive),1.14 (inactive),-0.132,-1.5 (inactive),-0.0175,-1,-1.2,-0.139,-0.656,0.859,0.944,0.522 (inactive),-0.618,-0.623,-0.885,-0.729,-0.706,1.11
OCc1ccc(C2=CC(c3cccs3)N(Cc3cccc(OC(F)(F)F)c3)CC2)cc1 (stereo not given),1.08,-0.583 (inactive),-3.83 (inactive),4.58 (inactive),1.1,0.398 (inactive),-0.145,0.257,0.0155,-0.1,0.916,-0.236,-0.0613,-1.18 (inactive),-0.0615,-0.123,-0.0657,0.107,0.0824,1.18
COc1cc2c(cc1O)C(C)N(C)CC2 (stereo not given),-0.474,0.051 (inactive),-2.28 (inactive),-1.65 (inactive),0.0713,0.891 (inactive),0.0914,-0.19,-0.245,0.0841,-0.528,0.0766,0.34,0.844 (inactive),-0.0182,-0.951,-0.855,-0.205,-0.227,0.953
COC(=O)[C@@]1(Cc2ccccc2)[C@H]2c3cc(C(=O)N(C)C)[nH]c3C[C@H]2CN1C(=O)c1ccccc1,-0.94,0.0969 (inactive),0.8 (inactive),0.98 (inactive),0.745,-0.482 (inactive),-0.0238,-1.23,-0.984,-0.116,0.45,0.425,0.709,0.454 (inactive),-0.36,-1.15,-0.649,-1.32,-1.06,1.02
COC(=O)[C@@]1(Cc2ccc(F)cc2)[C@H]2c3cc(C(=O)N(C)C)[nH]c3C[C@H]2CN1C(=O)c1ccccc1,-0.128,0.531 [setting not given] (inactive),0.0211 [setting not given] (inactive),0.229 [setting not given] (inactive),3.23,-0.152 [setting not given] (inactive),0.153 [setting not given],-0.512,-0.388,-0.0573 [setting not given],0.878,0.588 [setting not given],0.826 [setting not given],-0.825 [setting not given] (inactive),0.554,-0.275,-0.157,-0.589,-0.503,0.938
COc1cc2c(cc1O)C=[N+](C)CC2,-0.592,-1.76 (inactive),-0.412 (inactive),-1.25 (inactive),-0.496,-0.695 (inactive),0.0571,0.425,-0.102,-0.0967,0.136,0.148,-0.0058,0.131 (inactive),0.668,-0.11,-0.414,0.137,-0.14,1.35
COC(=O)[C@@]1(Cc2ccccc2)[C@H]2c3cc(C(=O)N(C)C)n(C)c3C[C@H]2CN1C(=O)c1ccccc1,-0.0444,0.16 (inactive),0.923 (inactive),0.462 (inactive),3.35,0.0234 (inactive),0.402,-0.73,-0.0403,-0.0391,1.5,-0.0842,0.836,-0.806 (inactive),0.358,-0.214,0.0444,-0.443,-0.631,1.09
CCc1cc2c(nc1CC)CCN(CCC(C)=NOC)C2,0.766,0.259 (inactive),-1.54 (inactive),-0.21 (inactive),0.839,-0.0797 (inactive),0.327,0.601,0.0855,0.0631,0.0885,-0.112,0.662,0.0386 (inactive),0.179,0.344,0.961,0.763,0.755,1.66
CCCC[C@@H]1C[C@H]1[C@@H](NP(=O)(c1ccccc1)c1ccccc1)c1ccc(Cl)cc1,-0.571,-0.513 (inactive),-10.8 (active),0.0654 (inactive),0.748,-0.412 (inactive),0.195,-1.67,-0.582,-0.263,-0.168,0.294,0.988,-3.54 (inactive),-0.668,-0.924,-1.5,-1.57,-0.818,1.18

# Source: PubChem BioAssay
